Consider eight compounds from PubChem BioAssay (Tox21).

The nature of test [1]: qHTS assay to identify small molecule agonists of H2AX (AID 1224845; active = well fitted activation curve with a large enough effect in the signal ratio in the repeat runs, not every such curve was filed as active; the % refers to the signal ratio; note: % is set by controls: 0 for no effect and ±100 for the full control effect). In a few lines:
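Wild-type CHO-K1 cells plated overnight, then exposed 3 hr at 37C to compounds at 15 concentrations (0.76% DMSO). Lysed, then HTRF anti-pH2AX(S139)-cryptate/anti-H2AX-d2 detection after 24 hr at room temperature; emissions 665 and 620 nm.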

The nature of test [2]: qHTS assay to identify small molecule agonists of the hypoxia (HIF-1) signaling pathway (AID 1224846; active = well fitted activation curve with a large enough effect in the signal ratio in the repeat runs, not every such curve was filed as active; the % refers to the signal ratio; note: % is set by controls: 0 for no effect and ±100 for the full control effect). Summed up:
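Compounds from the Tox21 10K library, dissolved in DMSO, are tested for induction of a hypoxia response element–controlled beta-lactamase reporter in ME-180 cells. Exposure lasts 17 hrs at 37C after a 5 hr settling period, followed by CCF4-AM FRET substrate.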

The nature of test [3]: qHTS assay to identify small molecule agonists of H2AX - cell viability counter screen (AID 1224847; calls by dose curve; note: top concentration of the series differs between compounds; % is set by controls: 0 for no effect and ±100 for the full control effect; nearly all actives have a fitted effect of over 30% in size). Summed up: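 After overnight plating of 1000 CHO-K1 cells per well, a 15-concentration compound series was applied for 3 hr at 37C. Luminescence from CellTiter-Glo, read following 30 min at room temperature, reflected cell viability.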
Test [4] can be described thus: qHTS assay to identify small molecule antagonists of the estrogen related receptor (ERR) signaling pathway from Tox21 library (AID 1224848). Note: potency is the fitted concentration of half-maximal effect; nearly all actives have a fitted effect of over 50% in size. In a few lines: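 Tox21 10K compounds in DMSO tested for ERR pathway antagonism in NTP's ERR cell line; 18 h, 37 C exposure; ONE-Glo luminescence.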
Test [5] can be described thus: qHTS assay to identify small molecule agonists of the estrogen related receptor (ERR) signaling pathway from Tox21 library (AID 1224849; calls by dose curve; note: % is set by controls: 0 for no effect and ±100 for the full control effect; nearly all actives have a fitted effect of over 15% in size). The following applies: ERR reporter cell line, ONE-Glo luciferase, 18 h; at 92.4 µM (top of the series) unless noted. In a few lines: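 Cells carrying the ERR reporter were plated and allowed to settle for 6 h, exposed to library compounds for 18 h at 37 C, then lysed with ONE-Glo and luminescence measured.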

A short description of test [6]: qHTS RealTime-Glo MT Cell Viability Assay in HepG2 cells - 24 hour (AID 1224867). Note: % is set by controls: 0 for no effect and ±100 for the full control effect; nearly all actives have a fitted effect of over 50% in size. In a few lines: (§1)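 Cell number in HepG2 cultures estimated from NanoLuc luminescence generated by metabolic reduction of a prosubstrate by living cells. The homogeneous, nonlytic format allowed repeated reads at 0, 8, 16, 24, 32 and 40 h of compound exposure.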
A general note: In qHTS, concentration-response curves come from the screen itself.

A short description of test [7]: qHTS RealTime-Glo MT Cell Viability Assay in HEK293 cells - 32 hour (AID 1224868). Note: top concentration of the series differs between compounds; % is set by controls: 0 for no effect and ±100 for the full control effect; nearly all actives have a fitted effect of over 50% in size. In a few lines:
(§2)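 Homogeneous bioluminescent viability format in HEK293 cells (600 cells/well). Following 5 h at 37 C/5% CO2, 23 nL compound was pintooled; the signal was measured repeatedly during 40 h incubation.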

The nature of test [8]: A CellTox Green Cytotoxicity Assay to monitor cytotoxicity in HEK293 cells - 0 hour (AID 1224869). Note: % is set by controls: 0 for no effect and ±100 for the full control effect; nearly all actives have a fitted effect of over 50% in size. In a few lines: (§3)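 Cells (HEK293, 600/well) and dye reagent are dispensed together. After 5 h at 37 C, 23 nL compound is pinned in. Plates stay at 37 C for 40 h with fluorescence read at 0h, 8h, 16h, 24h, 32h and 40h.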
Test [9] is described as follows: qHTS RealTime-Glo MT Cell Viability Assay in HepG2 cells - 40 hour (AID 1224870). In a few lines: (§4)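 HepG2 cells mixed with RealTime-Glo MT reagents (NanoLuc plus cell-permeant prosubstrate) were seeded at 600 cells/well, incubated 5 h at 37 C/5% CO2, then pinned with compounds in DMSO; nonlytic luminescence tracked viability during 40 h treatment.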
Test [10] can be described thus: A CellTox Green Cytotoxicity Assay to monitor cytotoxicity in HEK293 cells - 40 hour (AID 1224871). Note: % is set by controls: 0 for no effect and ±100 for the full control effect; nearly all actives have a fitted effect of over 45% in size. In a few lines:
as §3

Test [11] is described as follows: qHTS RealTime-Glo MT Cell Viability Assay in HEK293 cells - 16 hour (AID 1224872). Summed up:
as §2

A short description of test [12]: qHTS RealTime-Glo MT Cell Viability Assay in HEK293 cells - 40 hour (AID 1224874). The note with it: RealTime-Glo luminescence; max response: hits give low values. Summed up:
(§5)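 Real-time viability in HEK293: signal arises when living cells convert a prosubstrate for NanoLuc in the medium, so luminescence tracks viable cell number. Compound (23 nL, DMSO) added 5 h post-seeding; kinetic reads at 0–40 h, 37 C.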

A short description of test [13]: A CellTox Green Cytotoxicity Assay to monitor cytotoxicity in HEK293 cells - 24 hour (AID 1224875). Note: % is set by controls: 0 for no effect and ±100 for the full control effect; nearly all actives have a fitted effect of over 45% in size. In a few lines: as §3
Test [14] can be described thus: A CellTox Green Cytotoxicity Assay to monitor cytotoxicity in HepG2 cells - 16 hour (AID 1224876). Note: nearly all actives have a fitted effect of over 45% in size. Note: potency is the fitted concentration of half-maximal effect. Summed up:
(§6)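 Cells and non-lytic dye reagent are dispensed together (600 HepG2 cells/well) and incubated 5 h before DMSO compound transfer. Kinetic fluorescence is then recorded in the same wells during 40 h at 37 C.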

Test [15] can be described thus: qHTS RealTime-Glo MT Cell Viability Assay in HepG2 cells - 32 hour (AID 1224877). Note: % is set by controls: 0 for no effect and ±100 for the full control effect; nearly all actives have a fitted effect of over 55% in size. Summed up: as §1
The nature of test [16]: A CellTox Green Cytotoxicity Assay to monitor cytotoxicity in HepG2 cells - 24 hour (AID 1224878). For Cytotoxicity: % is set by controls: 0 for no effect and ±100 for the full control effect. Note: nearly all actives have a fitted effect of over 45% in size. Note: potency is the fitted concentration of half-maximal effect. In a few lines: as §6
A short description of test [17]: A CellTox Green Cytotoxicity Assay to monitor cytotoxicity in HepG2 cells - 40 hour (AID 1224879). Note: nearly all actives have a fitted effect of over 40% in size. Note: potency is the fitted concentration of half-maximal effect. Summed up:
as §6

The nature of test [18]: qHTS RealTime-Glo MT Cell Viability Assay in HEK293 cells - 0 hour (AID 1224880). In a few lines:
as §5

Test [19] in a line: qHTS RealTime-Glo MT Cell Viability Assay in HepG2 cells - 8 hour (AID 1224873). Note: % is set by controls: 0 for no effect and ±100 for the full control effect; nearly all actives have a fitted effect of over 55% in size. In a few lines: as §4
The nature of test [20]: qHTS assay to identify small molecule agonists of the hypoxia (HIF-1) signaling pathway - cell viability counter screen (AID 1224844; calls by dose curve). Summed up: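 Cytotoxicity was measured in parallel with the HRE-driven beta-lactamase readout: after 17 hrs of compound exposure at 37C, HRE-bla ME-180 cells received CellTiter-Glo and luminescence was recorded 30 min later.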

A number with no mark means an inactive call. Inconclusive results are not listed. Calls of active or inactive are those of the source. Unless noted, calls come from the whole dose curve; as a rule, active = well fitted curve in the direction sought with a large enough effect in the repeat runs; inconclusive = weak or mixed curves; inactive = no such curve, though single readings can be large; an effect the other way counts as inactive or inconclusive.

With `CCOc1ccc2[nH]cc(C(=O)NCc3ccccc3)c(=O)c2n1`, the Potency entry in test [1], in test [3], in test [6], in test [7], in test [8] and in test [9] was “inactive” in each case. In addition, the Potency result in test [10], in test [11], in test [13], in test [14], in [15] and in test [16] was “inactive” in each case. Further, the Potency result in test [17] and in test [18] was “inactive” in each case. The call in test [2] was inactive. In test [4], the Potency was 24.3 µM (active). In test [5], the activity change, positive = activation was -48.4%. Besides, the max response in test [12] was -23.2%.

`CCCCCCCCCC=O`: the Potency entry in test [1], in test [3], in test [6], in [7], in test [8] and in test [9] was “inactive” in each case. Further, the Potency result in test [10], in test [11], in test [19], in [13], in test [14] and in test [15] was “inactive” in each case. For the same compound, the Potency entry in test [16], in test [17] and in [18] was “inactive” throughout. For the same compound, in [2], the outcome was inactive. The max response in test [12] was 7.4%.

For `C=C(C)C(=O)OC(C)C`, the Potency entry in test [1], in test [3], in test [6], in test [7], in [8] and in test [9] was “inactive” throughout. The Potency entry in test [10], in test [11], in [13], in [14], in test [15] and in [16] was “inactive” throughout. The Potency result in test [17] and in [18] was “inactive” throughout. Also, the compound was called inactive in test [2]. Besides, the max response in test [12] was 6%.

As for `CCOC(=O)[C@H](CCc1ccccc1)N[C@H]1CCc2ccccc2N(CC(=O)O)C1=O`, the Potency result in [20] and in test [8] was “inactive” in each case. The Potency in test [14], in test [16] and in [17] was 26.8 µM (active) in each case.

For `O=S(=O)(O)c1ccc(O)c2ncccc12`, the Potency result in test [1], in test [6], in [7], in test [8], in [9] and in test [10] was “inactive” throughout. The Potency result in [11], in test [19], in [13], in test [14], in test [15] and in [16] was “inactive” in each case. Moreover, the Potency result in [17] and in [18] was “inactive” each time. In addition, the call in test [2] was inactive. Moreover, in test [12], the max response was 27.2%.

`O=C(/C=C/c1ccc(O)c(O)c1)O[C@@H]1C[C@](O)(C(=O)O)C[C@@H](O)[C@H]1O`: the Potency entry in test [20], in test [3], in test [6], in test [7], in [8] and in [10] was “inactive” throughout. The Potency result in [11], in test [19], in test [13], in test [14], in test [15] and in test [16] was “inactive” throughout. In addition, the Potency entry in [17] was “inactive”. Moreover, the max response in test [12] is -3.27%.

Turning to `CCCc1ccccc1`, the Potency result in test [1], in [3], in test [6], in test [7], in [8] and in test [10] was “inactive” each time. In addition, the Potency entry in test [11], in [19], in [13], in [14], in test [15] and in test [16] was “inactive” in each case. In addition, the Potency result in test [17] and in [18] was “inactive” throughout. For the same compound, the compound was called inactive in test [2]. The activity change, positive = activation in [5] is 2.82%. Besides, the max response in test [12] was 0.274%.

With `Cn1c(=O)c2c(ncn2CC(O)CO)n(C)c1=O` (configuration not stated), the Potency result in test [20], in test [3], in test [6], in test [7], in [8] and in test [10] was “inactive” throughout. Also, the Potency entry in test [11], in test [19], in [13], in [15], in test [17] and in [18] was “inactive” throughout. In addition, the activity change, positive = activation in [5] was 6.5% [at 42.5 µM]. Moreover, the max response in test [12] is 2.79%.
